# Screening data (PubChem BioAssay)
# HSP90 refold inh – blocks HSP90-mediated luciferase refolding in reticulocyte lysate; Rabbit reticulocyte lysate, luciferase refolding luminescence, 3 h; inhibition, % at 5.6 µM; 290,000 tested, 0.91% active; AID 1789;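 active means inhibition above the screen-wide mean plus 3 SD, computed separately per campaign, cut at about 16% in these data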;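 further: 0% = DMSO wells and 100% = 60 µM geldanamycin wells; inhibitors lower the luminescence because luciferase stays unfolded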
# SENP6 inh – inhibitors of human SENP6 protease; Q9GZR1; Recombinant SENP6 catalytic domain, aminoluciferin luminescence; inhibition, % at 10 µM; 330,000 tested, 1.8% active; AID 2599;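 active means inhibition above about 50% at the single tested dose, limit read from the data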;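 further: plate controls were DMSO wells with enzyme for no effect and DMSO wells lacking enzyme for full effect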
# SENP8 block-1 – blocks human SENP8 cleavage of Nedd8 substrate; Q96LD8; recombinant SENP8, Nedd8 substrate fluorescence; inhibition, % at 20 µM; 360,000 tested, 0.64% active; in the data active means inhibition mostly above about 40%, no sharp cut-off; inactive means mostly below about 27%
# Target sequence (Q96LD8 whole entry, looked up): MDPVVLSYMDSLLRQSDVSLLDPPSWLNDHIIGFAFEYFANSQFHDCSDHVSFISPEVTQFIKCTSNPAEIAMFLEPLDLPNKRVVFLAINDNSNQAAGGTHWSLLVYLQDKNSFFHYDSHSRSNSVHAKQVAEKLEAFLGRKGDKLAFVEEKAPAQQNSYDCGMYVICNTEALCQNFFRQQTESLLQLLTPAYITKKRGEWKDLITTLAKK
# Platelet DG rel – modulates dense granule release in human platelets; human platelet-rich plasma, SFLLRN dense granule ATP release, luminescence; inhibition, %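 (compounds screened at 7.5 µM in platelet-rich plasma)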; 300,000 tested, 0.22% active;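 active means mean replicate score, as percent of positive control, at or above 50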
# SENP7 inh – inhibitors of human SENP7 protease. 330,000 tested, 1.5% active. inhibition, % at 5 µM. recombinant SENP7, Z-RLRGG-aminoluciferin luminescence, 40 min. Q9BQF6;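 active means inhibition above about 50% at the single test dose, limit read from the data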;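 further: plate controls were DMSO with enzyme for no effect and no enzyme buffer wells for full effect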
# Target sequence (Q9BQF6 706-1050 limits assumed): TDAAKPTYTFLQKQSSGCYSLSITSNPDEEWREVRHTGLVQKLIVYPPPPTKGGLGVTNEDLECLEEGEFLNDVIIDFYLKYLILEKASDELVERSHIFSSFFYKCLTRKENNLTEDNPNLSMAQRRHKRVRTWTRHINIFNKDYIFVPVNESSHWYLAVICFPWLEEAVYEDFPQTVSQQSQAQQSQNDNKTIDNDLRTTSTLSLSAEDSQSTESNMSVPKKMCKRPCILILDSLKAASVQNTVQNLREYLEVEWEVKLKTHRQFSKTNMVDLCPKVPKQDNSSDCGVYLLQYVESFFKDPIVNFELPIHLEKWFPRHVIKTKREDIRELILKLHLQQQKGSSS
# SENP8 block-2 – SENP8 protease inhibition; Q96LD8; purified SENP8, Z-RLRGG-aminoluciferin cleavage, luminescence; inhibition, % at 10 µM; 330,000 tested, 1.2% active; AID 2540; in the data active means inhibition above about 50%
# SENP8 conf – human SENP8 inhibition, confirmed | shares compounds with SENP7 inh | Recombinant SENP8, Z-RLRGG-aminoluciferin luminescence, 60 min | inhibition, % at 12.5 µM | 6,200 tested, 40% active | AID 488912;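 active means mean inhibition across replicates above about 50%, limit read from the data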
# SENP6 confirm – human SENP6 inhibition, confirmed; 6,200 tested, 58% active; recombinant SENP6, Z-RLRGG-aminoluciferin luminescence; AID 488915; shares compounds with SENP7 inh; inhibition, % at 12.5 µM
# SENP7 conf – confirmation of human SENP7 protease inhibitors | shares compounds with SENP7 inh | recombinant SENP7, Z-RLRGG-aminoluciferin luminescence, 40 min | inhibition, % at 12.5 µM | 6,200 tested, 69% active | AID 488917
# Casp3 select – inhibits human caspase-3 in SENP selectivity test; shares compounds with SENP7 inh; inhibition, % at 12.5 µM; purified caspase-3, Z-DEVD-aminoluciferin luminescence, 60 min; 6,200 tested, 60% active;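 active means mean inhibition above about 50%, limit read from the data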;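 further: plate controls were enzyme with DMSO for no effect and wells without caspase-3 for full effect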
# SENP luc ctr – counter-screen for SENP inhibitors: luminescence interference; AID 488919; 6,200 tested, 39% active; shares compounds with SENP7 inh; Pre-incubated SENP8/Z-RLRGG-aminoluciferin, luciferase luminescence interference; inhibition, % at 12.5 µM;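 active means mean inhibition above about 50% when retested at one dose, limit read from the data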;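 further: plate controls were DMSO wells with completed reaction for no effect and substrate without enzyme for full effect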
# The depositor's hits bear a star; i = inactive; . = no result given. A selection: hits, their analogues and other compounds. The true share with any hit is near 2.8%.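 How the source made its calls, unless noted: active means mean inhibition above about 50% in the one-dose retest (limit read from the data); inactive means the rest.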
SMILES,HSP90 refold inh,SENP6 inh,SENP8 block-1,Platelet DG rel,SENP7 inh,SENP8 block-2,SENP8 conf,SENP6 confirm,SENP7 conf,Casp3 select,SENP luc ctr
CCOC(=O)c1cc(-c2cc3ccccc3o2)n[nH]1,-0.9,72.0*,-7.5,0.9,53.8*,33.0,63.0*,60.6*,80.8*,48.0,32.6
COc1ccc(-n2nc3ccc(N)cc3n2)cc1,.,.,i,.,.,.,.,.,.,.,.
COc1ccc(NC(=O)Nc2ccc3c(c2)CCC3)cc1OC,-1.0,-3.7,17.5,0.3,-9.7,-6.6,.,.,.,.,.
Cc1ccc(-c2cc(-c3ccc(C)cc3O)[nH]n2)cc1,-4.3,45.3,18.8,3.3,12.8,12.3,.,.,.,.,.
CC(=O)OCCn1c([N+](=O)[O-])cnc1C=[N+]([O-])C1CCCCC1,.,.,18.7,.,.,.,.,.,.,.,.
CC(C)[C@@H](CO)NC(=O)c1ccc2c3n(nc2c1)-c1ccccc1CO3,.,84.2*,-123.2,74.7*,49.6,81.7*,91.1*,90.8*,98.4*,95.3*,62.5*
C/C(=C\C(=O)c1ccc(C)cc1)Nc1ccc(N2CCOCC2)cc1,1.3,.,.,.,.,.,.,.,.,.,.
CCOc1ccc(CCNC(=O)Nc2cccc(OC)c2)cc1OCC,-1.0,11.0,15.7,-2.5,-0.8,7.5,.,.,.,.,.
COc1cccc(NC(=O)c2cccc(C(=O)Nc3cccc(OC)c3)c2)c1,-0.6,15.9,5.0,-1.9,5.3,3.9,.,.,.,.,.
O=C(Nc1nc2ccc(F)cc2s1)C1=NN(c2ccccc2)C(=O)CC1,-4.7,55.4*,-42.0,5.1,11.1,25.6,-13.3,0.8,20.0,1.0,-5.0
COc1cccc(Cn2c(C(C)n3c(C)nc4ccccc43)nc3ccccc32)c1 (stereo not given),.,.,13.9,.,.,.,.,.,.,.,.
C/C(=N\NC(=O)CNc1cccc2ccccc12)c1ccccc1,0.0,72.7*,-350.6,0.1,19.1,54.2*,-0.1,4.2,10.0,0.7,-0.1
O=C(c1cnn(-c2ccccc2)c1)c1ccc2ccccc2c1O,0.6,7.1,14.3,5.2,85.6*,41.2,11.8,16.4,-0.1,27.2,0.9
COc1ccc(C(=O)N2CCOC2CNC(=O)C(=O)NCCc2ccccc2OC)cc1 (stereo not given),0.6,-2.8,10.8,-10.4,9.6,0.9,.,.,.,.,.
COc1ncccc1-c1nnn(-c2ccc(Cl)c(Cl)c2)n1,-6.4,43.0,9.2,-1.3,30.2,20.2,.,.,.,.,.
COc1cc(OC)cc(C(=O)Nc2nc3ccc(S(C)(=O)=O)cc3s2)c1,3.2,85.5*,-174.9,33.4,98.0*,90.8*,93.4*,95.9*,100.9*,95.7*,92.0*
O=C(NNc1cc(N2CCOCC2)nc(N2CCOCC2)n1)c1ccc(Cl)c(Cl)c1,0.7,48.8,4.9,-7.5,14.1,10.5,.,.,.,.,.
Cc1cc(C(=O)CSc2nnc(-c3ccccc3)n2-c2ccccc2)c(C)n1-c1ncn[nH]1,-1.5,-10.2,23.6,-3.8,2.6,-5.6,.,.,.,.,.
Fc1ccc(OCc2nc3ccccc3s2)cc1,-1.9,97.2*,-27.0,6.5,93.7*,90.3*,82.4*,92.4*,101.7*,90.3*,78.9*
COc1cc(OC)cc(C(=O)NNC(=O)CCC(=O)c2cccs2)c1,-1.4,-10.9,1.8,0.7,-5.4,-1.8,.,.,.,.,.
CSc1nnc(NC(=O)c2ccc(S(=O)(=O)N(C)C)cc2)s1,4.4,21.9,-4.6,-1.0,51.0*,40.6,15.7,14.3,13.0,31.5,5.9
COc1ccc([C@H]2CN(c3ccc(OC)cc3)C(=O)[C@@H]2CC(=O)Nc2ccc(Br)cc2)cc1,.,.,-9.5,.,.,.,.,.,.,.,.
Nn1c(SCc2ccccc2)nc2c(cnn2-c2ccccc2)c1=O,-0.1,62.0*,8.9,-0.9,43.3,21.7,23.4,14.5,63.8*,31.9,17.1
O=C(Cc1cccc(NC(=O)C2CCCN(C(=O)c3ccccc3)C2)c1)Nc1ccc(C(=O)N2CCOCC2)cc1 (stereo not given),.,.,16.7,.,.,.,.,.,.,.,.
CCOCC(=O)Nc1nc2ccc(C)cc2s1,5.0,49.0,9.2,16.3,59.6*,42.0,30.5,31.2,75.4*,71.7*,54.7*
SMILES,HSP90 refold inh,SENP6 inh,SENP8 block-1,Platelet DG rel,SENP7 inh,SENP8 block-2,SENP8 conf,SENP6 confirm,SENP7 conf,Casp3 select,SENP luc ctr
COc1cccc(/C=N/Nc2snc(SC)c2C#N)c1,-4.4,36.8,-204.9,.,0.3,5.4,.,.,.,.,.
O=C(NC1=C(NC2CCS(=O)(=O)C2)C(=O)c2ccccc2C1=O)c1ccccc1 (stereo not given),3.2,85.8*,86.9*,2.4,45.8,60.2*,0.6,86.3*,54.6*,92.7*,6.8
COc1ccc(OCCSc2nc(N)cc(=O)[nH]2)cc1,2.1,-30.0,19.6,-5.8,4.9,-2.6,.,.,.,.,.
COc1ccc(-c2cc(C(=O)Nc3ccccc3)on2)cc1,-7.3,60.7*,-2.1,18.1,86.5*,41.7,11.0,18.7,4.1,9.0,4.6
Nc1ccccc1C#Cc1ccccc1,-0.3,66.9*,-459.4,18.7,65.6*,56.9*,49.0,75.5*,91.2*,59.2*,63.1*
CC(C)(C)c1ccc(C(=O)Nc2ccc(F)cc2)s1,5.2,83.9*,3.5,14.0,72.5*,80.5*,57.9*,73.1*,95.1*,65.2*,35.4
COc1ccccc1N1CC(C(=O)Nc2ccc3c(c2)OCO3)CC1=O (stereo not given),-4.2,0.9,1.1,-0.9,2.3,0.0,.,.,.,.,.
CCOc1ccc(OCCSc2nc(C)cc(=O)[nH]2)cc1,12.4,66.0*,3.2,-10.5,50.6*,70.4*,26.3,72.4*,61.1*,78.6*,3.4
COc1ccccc1C(=O)Nc1ccnn1C1CCN(Cc2ncc[nH]2)CC1,3.9,14.7,-3.3,0.3,2.7,3.5,.,.,.,.,.
CCOc1c(Cl)cc(C(=O)Nc2ccccc2C(=O)O)cc1Cl,-5.3,60.0*,-56.4,-0.5,8.5,34.0,58.8*,57.3*,71.8*,34.2,67.7*
CNc1nc(N2CCc3ccccc32)ncc1F,-1.9,86.3*,-7.7,14.1,4.5,79.5*,85.0*,86.3*,98.3*,83.1*,86.7*
COc1c(OC(C)=O)ccc(/C=C/c2ccc3ccccc3n2)c1[N+](=O)[O-],-1.5,93.8*,18.8,40.3,90.8*,89.2*,86.0*,96.9*,98.7*,84.5*,41.4
O=Cc1c(-c2ccc(F)cc2)nc2ccccn12,0.2,-11.4,12.3,-2.2,-16.2,-15.5,.,.,.,.,.
